L3MBTL1 block: qHTS Assay for the Inhibitors of L3MBTL1; Lethal(3)malignant brain tumor-like protein 1 (Homo sapiens), Q9Y468; AlphaScreen L3MBTL1–H3K9me1 peptide binding; Potency, µM (titrated, usually from 57.1 µM), for inactives: at the top dose activity, negative = inhibition, most hits filed as inhibitors; 230,000 compounds, 0.66% hits; also: % is scaled to controls: 0 for no effect and ±100 for the full control effect; nearly all actives have a fitted effect of over 60% in size
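Displacement of a biotinylated histone H3(1-15) peptide monomethylated at Lys9 (75 nM) from L3MBTL1 (50 nM) was measured by AlphaScreen after a 30 min room-temperature compound incubation; cefsulodin titration served as intraplate control.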
HP1b binding inh: HTS for Inhibitors of HP1-beta Chromodomain Interactions with Methylated Histone Tails | Chromobox protein homolog 1 (Homo sapiens), P83916 | AlphaScreen HP1-beta / biotin-H3K9me3 peptide binding | 390,000 compounds, 0.56% hits | Potency, µM (top dose mostly 114 µM), for the others: at the top dose activity change, negative = inhibition, actives largely listed as inhibitors; also: nearly all actives have a fitted effect of over 70% in size
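Compound inhibition of the preformed complex between 50 nM HP1-beta and 50 nM biotinylated H3K9me3 peptide was read by AlphaScreen. Buffer was PBS pH 7.4 with 0.01% Tween-20. Incubations ran 30 min at room temperature, with 10 ug/mL donor/acceptor beads.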
G9a inh: qHTS Assay for Inhibitors of Histone Lysine Methyltransferase G9a; Histone-lysine N-methyltransferase EHMT2 (Homo sapiens), Q96KQ7; G9a H3K9 monomethylation, AlphaScreen, 2 h; Potency, µM (highest dose often 102 µM), for the others: top-dose activity, negative = inhibition, hits mostly inhibitors; 350,000 compounds, 8.8% hits; also: % is scaled to controls: 0 for no effect and ±100 for the full control effect; nearly all actives have a fitted effect of over 75% in size
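G9a (20 nM) preincubated 15 min RT with compounds, then 500 nM biotinylated H3K9 peptide and 20 uM SAM added; 2 h RT reaction. Monomethyl-H3K9 product detected by AlphaScreen with anti-H3K9me1 antibody, streptavidin donor and anti-rabbit IgG acceptor beads.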
BAZ2B block: qHTS Assay for Inhibitors of BAZ2B. Bromodomain adjacent to zinc finger domain protein 2B (Homo sapiens), Q9UIF8. AlphaScreen BAZ2B-H3K14Ac peptide displacement. Potency, µM (series often up to 114 µM), for the others: at the top dose activity change, negative = inhibition, hits mostly inhibitors. 360,000 compounds, 4.4% hits. AID 504333, 2011; also: % is scaled to controls: 0 for no effect and ±100 for the full control effect; nearly all actives have a fitted effect of over 60% in size
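AlphaScreen displacement of biotin-H3(5-23)K14Ac peptide (50 nM final) from BAZ2B (50 nM final) in PBS pH 7.4, 0.01% Tween-20; complex preformed 30 min RT, then compounds (top 110 uM) 30 min RT, beads 20 min dark.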
Sfp PPTase inh: qHTS Assay for Inhibitors of Bacillus subtilis Sfp phosphopantetheinyl transferase (PPTase); 310,000 compounds, 3.5% hits; Biochemical Sfp PPTase activity, qHTS; 4'-phosphopantetheinyl transferase ffp (Bacillus subtilis), Q9F4F7; Potency, µM, for the others: largest response in the series, negative = inhibition, most hits filed as inhibitors;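 also: the enzyme is Sfp with the accession as filed and its product quenches rhodamine fluorescence; 0% = enzyme reaction without inhibitor and -100% = no enzyme wells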
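Sfp 15 nM + cpd, 15 min RT; start w/ rhodamine-CoA 5 uM, BHQ-2-YbbR 12.5 uM (final); 50 mM Hepes pH 7.6, 10 mM MgCl2, 0.01% NP-40, 0.01% BSA; read 525/598 nm at 0 and 30 min.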
JMJD2A Tudor inh: qHTS Assay for Inhibitors of JMJD2A-Tudor Domain. Lysine-specific demethylase 4A (Homo sapiens), O75164. AlphaScreen JMJD2A-Tudor / H3K4me3 peptide binding. Potency, µM (top dose mostly 114 µM), without a hit: top-dose activity change, negative = inhibition, most hits filed as inhibitors. 390,000 compounds, 4.4% hits; also: % is scaled to controls: 0 for no effect and ±100 for the full control effect; nearly all actives have a fitted effect of over 50% in size
Target sequence (O75164 whole entry, looked up, the tested form may be a part): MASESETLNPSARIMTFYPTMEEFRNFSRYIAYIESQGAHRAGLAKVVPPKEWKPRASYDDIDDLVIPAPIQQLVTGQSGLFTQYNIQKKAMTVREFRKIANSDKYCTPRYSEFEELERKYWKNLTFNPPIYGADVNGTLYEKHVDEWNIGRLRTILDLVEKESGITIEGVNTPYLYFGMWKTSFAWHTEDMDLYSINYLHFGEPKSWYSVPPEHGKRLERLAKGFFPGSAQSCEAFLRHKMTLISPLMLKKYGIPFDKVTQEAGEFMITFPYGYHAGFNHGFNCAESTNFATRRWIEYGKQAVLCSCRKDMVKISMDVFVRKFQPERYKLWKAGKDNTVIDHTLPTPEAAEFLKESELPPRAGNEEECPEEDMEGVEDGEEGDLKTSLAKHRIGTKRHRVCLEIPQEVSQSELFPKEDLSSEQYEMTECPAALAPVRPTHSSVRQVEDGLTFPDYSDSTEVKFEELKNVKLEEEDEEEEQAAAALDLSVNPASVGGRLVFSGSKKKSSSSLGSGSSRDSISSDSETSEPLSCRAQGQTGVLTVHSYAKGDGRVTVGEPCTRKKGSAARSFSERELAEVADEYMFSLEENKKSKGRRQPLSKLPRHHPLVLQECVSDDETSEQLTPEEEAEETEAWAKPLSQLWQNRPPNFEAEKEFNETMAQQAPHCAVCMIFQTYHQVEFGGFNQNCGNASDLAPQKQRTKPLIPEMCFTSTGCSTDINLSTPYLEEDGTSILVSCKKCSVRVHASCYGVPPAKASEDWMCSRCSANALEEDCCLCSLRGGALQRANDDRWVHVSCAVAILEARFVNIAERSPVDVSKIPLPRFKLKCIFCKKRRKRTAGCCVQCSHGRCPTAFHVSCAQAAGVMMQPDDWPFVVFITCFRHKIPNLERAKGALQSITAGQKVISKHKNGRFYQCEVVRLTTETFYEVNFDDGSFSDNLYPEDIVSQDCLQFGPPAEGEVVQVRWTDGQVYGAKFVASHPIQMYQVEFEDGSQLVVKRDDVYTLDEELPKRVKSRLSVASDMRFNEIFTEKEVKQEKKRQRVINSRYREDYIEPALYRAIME
Numbers without * were called inactive; ? = inconclusive; / = not tested or not shown; ! = not confirmed by another sample; [ ] = another dose, or the depositor's remark. Hits are enriched below; roughly 12% of the tested compounds scored in any of these assays. Calls follow the shape of the dose curve; as a rule, active = well fitted curve in the direction sought with a large enough effect; inconclusive = small, poorly fitted or top-dose-only effect, or another doubt; inactive = no such curve, though single readings can be large; an effect the other way counts as inactive or inconclusive. Potency is read from the fitted curve at half-maximal effect.

SMILES | L3MBTL1 block | HP1b binding inh | G9a inh | BAZ2B block | Sfp PPTase inh | JMJD2A Tudor inh
CCCn1c(-c2ccc(F)cc2)nc2c(NCCN(C(C)C)C(C)C)nc(C)nc21 | / | / | / | / | 17% | /
Cn1c(-c2ccccc2Br)n[nH]c1=S | / | -16% | / | / | / | 4.5µM*
CN(C(=O)c1ccc(NC(=O)Cc2ccc(NC(=O)C3CCN(S(=O)(=O)c4cccc([N+](=O)[O-])c4)CC3)cc2)cc1)C1CCCC1 | / | 29% | / | / | / | -24%
CS(=O)(=O)N(CC(=O)N1CCN(c2ccccc2)CC1)c1cccc(Br)c1 | 4% | 15% | 89µM* | -2% | 3% | -11%
COc1ccc(NC(=O)CN2CCN(c3ccc(F)cc3)CC2)cc1 | / | -2% | -2% | -14% | -3% | 25µM*
COCCCNC(=S)NNC(=O)c1ccccn1 | 8.9µM* | 21% | 20% | 3.5µM* | 6% | 20µM*
O=C(/C=C\c1ccc(-c2cccc([N+](=O)[O-])c2)o1)N1CCOCC1 | -14% | 3% | 32µM* | ? | 20µM* | -31%
O=C(NCCC(=O)N1CCN(c2ccccc2O)CC1)c1ccc(Cl)cc1 | -1% | 8% | 50µM* | -5% | / | -18%
O=[N+]([O-])c1ccccc1CN1CCN(c2ncccn2)CC1 | 3% | ? | ? | 50µM* | -14% | 18µM*
CCCc1nc2sc3ccccc3c(=O)c2c(=O)n1Cc1ccc(OC)cc1 | 7% | 14% | / | -23% | ? | -5%
O=C1CSC(=Nc2ccccc2)N1Cc1ccccc1 | / | 80% | 83% | / | -14% | 41%
CC(CC(=O)Nc1nnc(CC(C)(C)C)s1)c1ccccc1 (stereo unspecified) | 0% | -7% | 40µM* | 5% | ? | -12%
CC(C)(C)c1sc(N)nc1-c1ccccc1 | / | 17% | / | / | / | -22%
O=C(CSc1nnc(CNC(=O)c2ccccc2)o1)NCc1ccco1 | / | 42% | / | -12% | 3% | -23%
COc1ccc(-c2ccc(F)cc2)cc1C1C2C=CCC(C)C2C(=O)N1Cc1ccccc1 (stereo unspecified) | / | 20% | / | / | 6% | -19%
COCCCNC(=S)N(CCO)Cc1cc2cc3c(cc2[nH]c1=O)OCO3 | 5% | 53% | 10% | 2% | 15% | -3%
CCN(CC)c1ccc(NC(=O)CN2C(=O)CC(C)(C)S(=O)(=O)c3ccccc32)c(C)c1 | -2% | 49% | 8.9µM* | -12% | -17% | -27%
COc1ncnc2c1sc1nc(-c3ccccc3)c3c(c12)CCCC3 | 4% | 54% | 28%[59 µM] | 14% | ? | 21%
CC(=O)c1ccc(OCC(O)CN2CCN(Cc3ccc4c(c3)OCO4)CC2)cc1 (stereo unspecified) | 4% | 48% | ? | -10% | 89µM*! | 63µM*
O=C(O)Cc1c(O)ccc2ccccc12 | 10% | 30% | 6%[12.7 µM] | -11% | 14% | -3%
COc1cccc(/C=C2\SC(N3CCCC(C)C3)=NC2=O)c1OC (stereo unspecified) | / | 21% | 71µM* | -17% | -10% | -7%
COc1cc(C)ccc1OCCOCCOc1cc(C)c(C)cc1Br | 36% | 85% | 49%[59 µM] | 62% | -6% | 28%
COc1cccc(CNCCc2c[nH]c3ccccc23)c1OCc1ccc(F)cc1 | / | -30% | 10%[2.33 µM] | -31% | -28% | ?
Cc1c(C(=O)O)sc2nc(/C=C/c3ccccc3OC(F)F)[nH]c(=O)c12 | / | ? | ? | 71µM* | ? | 16µM*
O=C(OCC(O)C(O)C(O)C(SCc1ccccc1)SCc1ccccc1)c1ccccc1 (stereo unspecified) | / | 11%[57 µM] | / | / | / | -15%
SMILES | L3MBTL1 block | HP1b binding inh | G9a inh | BAZ2B block | Sfp PPTase inh | JMJD2A Tudor inh
CCN(C(=O)CSc1nnc2c3ccccc3n(CC)c2n1)C1CCS(=O)(=O)C1 (stereo unspecified) | -2% | 7% | 79µM* | -36% | 8% | -27%
O=C1/C(=C\c2ccco2)SC(=S)N1C1CCCCC1 | 0%[2.29 µM] | / | 6%[0.501 µM] | 10µM* | -13% | /
CCN(CC)c1ccc(/C=C(\C#N)C(N)=S)cc1 | ? | ? | 20µM* | 13µM* | ? | -10%[11.4 µM]
CS(=O)(=O)N1CCC(Oc2ccccc2C(=O)N2CCC[C@H]2CO)CC1 | / | 19% | 1% | -3% | 15% | 0%
CC(C)(C)N=Cc1c(O)ccc2oc3c(c12)CCCC3 | / | 84% | -5% | 95% | -14% | ?
CCOC(=O)c1c(C)[nH]c(C)c1S(=O)(=O)N1CCC(C(=O)Nc2ccc(OC)c(OC)c2)CC1 | / | -15% | -26%[59 µM] | -1% | / | -11%
Cc1onc(-c2ccccc2)c1C(=O)NCc1ccco1 | 7% | 22% | 50µM* | 8% | ? | -11%
CN1C(=O)C(=C2CCCCCC2)SC1=S | -2% | 75% | 45µM* | 2% | 56µM* | 1%
CNC(=O)CSc1nnc(-c2ccccc2)n1C | 6% | 52% | -4% | 5% | 15% | -3%
O=S(=O)(NCc1ccccn1)C(F)(F)F | -17% | 36% | / | 50µM* | -24% | 5µM*
COc1ccc(NC(=S)N(CCc2c(C)[nH]c3ccc(C)cc23)Cc2cccnc2)cc1 | -6% | -22% | 50µM* | 35µM* | -1% | 50µM*
CCc1ccc(OCC(=O)O/N=C(\N)c2ccccn2)cc1 | 3% | 44% | ? | 1% | 7% | 7%
Cc1c(Cl)cccc1NC(=O)C1CCCN(c2nnc(-n3c(C)ccc3C)s2)C1 (stereo unspecified) | / | 28% | 9%[59 µM] | 1% | / | -10%
O=C(O)c1ccc2c(c1)C(=O)N(c1ccc(C(=O)OCC(=O)c3ccccc3)cc1)C2=O | / | 4% | / | / | / | -16%
CC[n+]1c(/C=C(\C)Nc2ccccc2)sc2ccccc21 | 0% | 24% | ? | 50µM* | 56µM* | -24%
Cc1ccsc1/C=N/n1c(-c2cc(-c3ccccc3)n[nH]2)n[nH]c1=S | -11% | -3% | 2.5µM* | -12% | 71µM* | ?
CC1CCC(N2CCN(c3ccc([N+](=O)[O-])cc3)CC2)CC1 (stereo unspecified) | -9% | ? | / | -36% | -6% | ?
CC(C)CN1CCC2(CC1)CCN(C(=O)c1cnccn1)CC2 | / | / | ? | / | 20% | /
COc1cc(C(=O)Nc2cccc(S(=O)(=O)N3CCCC3)c2)cc(OC)c1C | -10% | 6% | 32µM* | -38% | -17% | -29%
O=C(c1ccc(Oc2ccc([N+](=O)[O-])cc2)cc1)N1CCCCCC1 | / | 26% | 5% | -33% | -11% | -17%
O=C(c1ccc([N+](=O)[O-])cc1)N1CCSC1c1ccc(Cl)cc1 (stereo unspecified) | -16% | 16% | ? | -38% | 12% | -32%
COc1ccc(C2Nc3ccccc3C(=O)N2CC(C)(C)C)cc1COc1ccc(NC(C)=O)cc1 (stereo unspecified) | / | / | / | / | / | 56µM*
O=S(=O)(c1ccc(F)cc1)c1nc(-c2ccco2)oc1Nc1ccccc1 | -12% | 0% | ? | -38% | -8% | -38%

Source: PubChem (National Center for Advancing Translational Sciences (NCATS))
